DAX1 inh-1 = blocks DAX1 repression of SF-1 activated StAR promoter; inhibition, % at 6.8 µM; hit rate 1.1% among 370,000; HEK293T StAR-luciferase reporter, SF-1/DAX-1 repression relief;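 active means inhibition above the mean over all tested compounds plus 3 SD, cut at about 3.6% in these data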;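 further: higher inhibition means more luminescence from relief of DAX-1 repression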
ssDAF-12 act = S. stercoralis DAF-12 activation, primary screen | hit rate 1% among 370,000 | HEK293 ssDAF-12/GRIP1 lit1-tk-luc reporter, luminescence; % of 3 µM dafachronic acid response | activation, % at 6.8 µM;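 active means activation above the mean over all tested compounds plus 3 SD, cut at about 0.9% in these data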
hcDAF-12 act = H. contortus DAF-12 activation, primary screen; hit rate 1.4% among 370,000; activation, % at 6.8 µM; HEK293 hcDAF-12 lit1-tk-luc reporter, luminescence; 0% DMSO, 100% Δ7-dafachronic acid;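 active means activation above the mean of all tested compounds plus 3 SD, cut at about 5.5% in these data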
hgDAF-12 ag = hgDAF-12 agonism, primary luciferase screen | HEK293 GAL4-hgDAF12 UAS-luciferase reporter, agonist luminescence; normalized to butyrate control | hit rate 1.8% among 370,000 | AID 687014 | activation, % at 6.8 µM;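 active means activation above a cutoff set at the mean of all screened compounds plus 3 SD, cut at about 10% in these data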
DAX1 inh-2 = inhibitors of human orphan nuclear receptor DAX1 (NR0B1). HEK293 Gal4-DAX1 luciferase reporter, luminescence. inhibition, % at 6.75 µM. AID 504766. P51843. hit rate 0.99% among 340,000;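 active means inhibition above the mean over all tested compounds plus 3 SD, cut at about 4.2% in these data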;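 further: inhibition shows as a rise in luminescence from relieved DAX1 repression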
Target sequence (P51843 207-470 limits assumed): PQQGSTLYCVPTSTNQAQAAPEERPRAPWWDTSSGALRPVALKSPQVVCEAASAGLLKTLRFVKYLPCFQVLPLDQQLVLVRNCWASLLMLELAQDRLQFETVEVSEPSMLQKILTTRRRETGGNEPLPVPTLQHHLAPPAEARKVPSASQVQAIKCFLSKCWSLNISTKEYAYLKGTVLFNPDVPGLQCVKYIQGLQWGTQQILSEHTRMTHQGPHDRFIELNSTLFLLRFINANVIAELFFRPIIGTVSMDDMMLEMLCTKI
Hits are given with their value; i = inactive; nt = not tested or not shown. Shown are actives, neighbours in structure and some others; about 4.1% of the full set was active somewhere.

SMILES | DAX1 inh-1 | ssDAF-12 act | hcDAF-12 act | hgDAF-12 ag | DAX1 inh-2
CCOc1ccc(Nc2nc(N)c3ccccc3n2)cc1 | i | 1.4 | i | i | i
CCc1cc2c(=O)c(-c3nc4ccccc4[nH]3)coc2c(CN2CCCCC2C)c1O (stereo unspecified) | i | i | i | i | 4.6
O=C1CN(C(=O)N[C@@H](Cc2ccccc2)C(=O)N[C@@H](Cc2ccccc2)C(=O)O)c2ccccc2N1 | i | i | i | i | i
NC1=NC(=O)/C(=C/c2ccccc2OS(=O)(=O)c2ccccc2)S1 | i | i | i | i | i
O=C(COc1ccccc1)OCC(=O)c1c[nH]c2ccccc12 | i | i | i | i | i
CCC(CO)Nc1ncnc2c1cnn2-c1ccc(Cl)cc1 (stereo unspecified) | 4.0 | i | i | i | i
N/C(Cc1cccs1)=N\OC(=O)COc1ccc(Cl)cc1Cl | i | i | i | 13 | i
CC(=O)NCCNc1nc2c(-c3cccc(C(F)(F)F)c3)nnn2c2ccccc12 | i | i | i | i | i
Cc1cc(C)cc(OCC(=O)N2N=C(C(F)(F)F)CC2(O)C(C)(C)C)c1 (stereo unspecified) | i | i | i | i | i
COc1cccc(N2CCN(CC(=O)NCc3cccc(OC)c3OC)CC2)c1 | i | i | i | i | nt
CCOc1ccc(C2Oc3nc(SC)nnc3-c3ccccc3N2C(C)=O)cc1OC (stereo unspecified) | i | i | i | i | 6.0
O=C(CN(Cc1ccccc1)C(=O)CCC(=O)Nc1nccs1)NCc1ccc(F)cc1 | i | i | i | i | i
O=C(CSc1nc2c(c(=O)[nH]1)CCCC2)N1CCOCC1 | i | i | i | i | nt
CC(C)C[C@@H]1COc2cc(N3CCCC3)ccc2S(=O)(=O)N1C | i | i | i | i | nt
Cc1ccc(NCc2ccc(O)c3ncccc23)cc1C | i | 1.9 | i | i | i
COc1cccc(OCc2cc(C(=O)N(C)C3CCOCC3)no2)c1 | i | i | i | i | i
C=CCN(Cc1ccc(OC)cc1OC)C(C#Cc1ccccc1)c1ccccc1 (stereo unspecified) | nt | i | i | i | nt
COc1cccc(-c2nn(C)c3sc(C(=O)NCc4ccco4)cc23)c1 | i | i | i | i | i
COc1cccc(CN2CC(C(=O)N3CCCC3)CCC2=O)c1 (stereo unspecified) | i | i | i | i | i
O=C(CSC1CC(=O)N(CCc2ccccc2)C1=O)Nc1ccc(Br)cc1 (stereo unspecified) | i | i | 5.8 | i | i
Cc1cc(NC2CCCC2)n2ncc(-c3ccccc3)c2n1 | i | i | i | i | i
Cc1ccc(S(=O)(=O)N2CCN(c3cnn(-c4ccccc4)c(=O)c3Cl)CC2)cc1 | i | i | i | i | 4.7
CC(=O)N1CCc2[nH]c3ccccc3c2C1 | i | i | i | i | i
CCC(C)NC(=O)c1cc(-c2ccc(OC)cc2)on1 (stereo unspecified) | i | i | i | 11 | i
C=CCn1c(SCC(C)=O)nc2scc(-c3ccc(C)o3)c2c1=O | i | i | i | i | 4.7
SMILES | DAX1 inh-1 | ssDAF-12 act | hcDAF-12 act | hgDAF-12 ag | DAX1 inh-2
CCCCn1c(N)c(N(CC(C)C)C(=O)c2cc(C)nc3ccccc23)c(=O)[nH]c1=O | i | i | i | i | i
COc1ccc(OC)c(NC(=O)C2(C)CCN2Cc2ccc(SC)cc2)c1 (stereo unspecified) | i | i | i | i | nt
CCCCOc1ccc(CC(=O)NCC(=O)O)cc1 | i | i | i | i | 4.9
Oc1ccccc1N=Nc1ccccc1O | i | i | i | i | i
OC[C@@H]1CN(Cc2ccccc2)C[C@H](n2cnc3c(Nc4ccccc4)ncnc32)O1 | i | i | i | i | nt
COC(=O)[C@H](CCSC)NC(=O)Cn1cnc(C(=O)Nc2ccc(C)c(C)c2)n1 | i | i | 5.7 | 11 | i
COc1ccc(C(CNC(=O)c2ccc(S(=O)(=O)Nc3ccccc3OC)cc2)N2CCCC2)cc1 (stereo unspecified) | 4.2 | i | i | i | i
NC(=NCc1ccccc1)NC(=O)OCc1ccccc1 | i | i | i | i | nt
Cc1ccc(/C=N/n2c(C)nnc2C)o1 | i | i | i | i | 4.3
O=C(CSCC(=O)N1CCCCC1)OCC(=O)c1c[nH]c2ccccc12 | i | 1.3 | i | i | i
O=C(Nc1ccc(C2SCCS2)cc1)c1ccccc1 | i | 1.6 | i | 10.5 | nt
Cc1cc(C(=O)NNc2ccc(F)cc2F)no1 | i | i | i | i | 7.6
COC(=O)[C@]12C[C@H](CC(=O)N3CCCCC3)C(=O)N(Cc3ccco3)C1=C[C@H](COCc1ccccc1)O[C@@H]2C | i | i | i | i | nt

Source: PubChem BioAssay (The Scripps Research Institute Molecular Screening Center)
